The whole screen tested about 340,000 compounds, of which about 730 (0.21%) were called active. The sample holds actives, similar compounds and a random draw of the others, so the mix is not that of the screen.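 The calls were made as follows: active = inhibition above the mean over all tested compounds plus 3 SD (cut at about 21% in these data); inactive = the rest.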

These results are taken from PubChem BioAssay AID504734 (The Scripps Research Institute Molecular Screening Center, 2011).

The target of this experiment is Toll-like receptor 9 (Homo sapiens) + Myeloid differentiation primary response protein MyD88 (Homo sapiens) (UniProt Q9NR96+Q99836). As to the kind of experiment: disruptors of TLR9 binding to MyD88 – cell-based, CHO, BLA complementation, fluorescence, primary screen (AID 504734).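 Also: 0% = DMSO only wells and 100% = clavulanate BLA inhibitor control wells.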 The note with it: CHO BLA complementation TLR9-MyD88, CCF4 FRET ratio; at 4.98 µM; stronger effect = higher value.
Sequence of Toll-like receptor 9 (Homo sapiens) + Myeloid differentiation primary response protein MyD88 (Homo sapiens) (Q99836 whole entry, looked up): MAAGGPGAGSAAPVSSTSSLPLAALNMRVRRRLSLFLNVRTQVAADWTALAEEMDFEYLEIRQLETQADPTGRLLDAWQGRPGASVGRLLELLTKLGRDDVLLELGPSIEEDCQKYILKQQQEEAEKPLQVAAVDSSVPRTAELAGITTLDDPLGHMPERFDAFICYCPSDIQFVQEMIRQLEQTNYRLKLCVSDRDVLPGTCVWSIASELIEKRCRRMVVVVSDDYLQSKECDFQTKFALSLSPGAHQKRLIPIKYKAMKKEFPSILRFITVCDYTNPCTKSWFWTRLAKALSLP
Sequence of Toll-like receptor 9 (Homo sapiens) + Myeloid differentiation primary response protein MyD88 (Homo sapiens) (Q9NR96 whole entry, looked up): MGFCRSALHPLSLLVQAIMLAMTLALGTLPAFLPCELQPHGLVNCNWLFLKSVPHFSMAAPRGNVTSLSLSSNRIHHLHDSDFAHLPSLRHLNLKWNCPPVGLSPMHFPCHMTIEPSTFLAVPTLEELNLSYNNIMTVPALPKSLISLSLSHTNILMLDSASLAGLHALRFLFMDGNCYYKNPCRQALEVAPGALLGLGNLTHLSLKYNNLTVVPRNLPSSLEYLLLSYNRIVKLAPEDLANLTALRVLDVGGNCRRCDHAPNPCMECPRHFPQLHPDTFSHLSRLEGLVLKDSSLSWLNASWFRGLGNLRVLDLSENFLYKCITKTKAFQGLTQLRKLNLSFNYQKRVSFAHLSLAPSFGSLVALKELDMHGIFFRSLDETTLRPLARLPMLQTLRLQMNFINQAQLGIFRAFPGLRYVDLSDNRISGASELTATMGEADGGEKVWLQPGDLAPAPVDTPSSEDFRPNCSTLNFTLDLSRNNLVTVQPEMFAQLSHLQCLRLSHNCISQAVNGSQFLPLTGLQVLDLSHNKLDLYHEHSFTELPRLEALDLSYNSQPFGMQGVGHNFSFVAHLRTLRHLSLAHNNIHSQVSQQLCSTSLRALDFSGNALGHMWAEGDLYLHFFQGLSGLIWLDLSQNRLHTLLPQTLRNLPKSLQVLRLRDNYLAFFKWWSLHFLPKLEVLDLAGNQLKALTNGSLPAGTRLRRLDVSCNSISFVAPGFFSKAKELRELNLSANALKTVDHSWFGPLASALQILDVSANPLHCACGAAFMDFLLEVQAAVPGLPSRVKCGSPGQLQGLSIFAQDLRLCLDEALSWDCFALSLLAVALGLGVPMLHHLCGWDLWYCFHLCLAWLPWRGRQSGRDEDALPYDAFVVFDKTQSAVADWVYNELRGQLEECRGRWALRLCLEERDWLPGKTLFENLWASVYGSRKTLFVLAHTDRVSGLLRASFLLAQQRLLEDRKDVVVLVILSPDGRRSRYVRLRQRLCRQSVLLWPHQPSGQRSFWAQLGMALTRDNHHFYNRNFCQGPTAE
Regarding `CC1C(=O)N(Cc2cn(Cc3ccco3)nn2)CCS(=O)(=O)N1Cc1ccc(-c2cccc(CO)c2)cc1` (stereo not given), the inhibition is -1.07% (inactive). In the case of `Nc1cc(C(=O)N2CCN(c3ccccc3Cl)CC2)ccc1N1CC2CC(C1)c1cccc(=O)n1C2` (stereo not given), the inhibition was -8.79% (inactive). On to `Nc1cccc2c1C(=O)N(Cc1nnc(-c3ccccc3Br)o1)C2=O`, for which the inhibition was 21.2% (active). The figure for `Cc1[nH]c2ccccc2c1C(=O)C(=O)NCc1nnnn1-c1cccc(F)c1` is 7.75% (inactive).

For `C[C@H]1CN([C@@H](C)CO)C(=O)CCCn2cc(nn2)CO[C@@H]1CN(C)S(=O)(=O)c1cccs1`, the inhibition was -3.23% (inactive).

Turning to `NC(=O)c1ccc(NC(=O)COC(=O)c2c3c(nc4ccccc24)/C(=C\c2ccc4c(c2)OCO4)CCC3)cc1`, the inhibition is 8.83% (inactive). Then `O=C1CCC(=O)N1CCC(=O)N(C(=O)NC1CCCCC1)C1CCCCC1`, with 4% (inactive); and `NC(=O)C1(Nc2ccccc2Cl)CCCC1`, with -10.1% (inactive). For the compound `CCOc1ccc(/C=C(/C#N)c2nnc(N3CCOCC3)n2-c2ccccc2)cc1OC`, the inhibition was 3.43% (inactive). As to `CCCCCCN1C[C@H](O)[C@@H](n2cc(C3CC3)nn2)C[C@@H]1c1ccc(Cl)cc1`, the inhibition was 2.49% (inactive). The figure for `O=C1CCC(C(=O)OCC(=O)Nc2ccc(OC(F)F)cc2)=NN1` is -4.91% (inactive); for `O=C(O)c1ccccc1Cc1ccc(F)c2ccccc12` it is 0.89% (inactive); for `O=C1C(Cl)=C(Oc2ccccc2)C(=O)c2ccccc21` it is 56.9% (active).

On to `CCN(CC)C(=O)C1=C(C)N(Cc2ccc(OC)cc2)C(=O)C(CC(=O)NCc2ccco2)C1` (stereo not given), for which the inhibition was 7.39% (inactive). Then `COc1ccc(NC(=O)CCCOc2ccc(C(C)=O)cc2)cc1S(=O)(=O)N1CCCCC1`, with -6.11% (inactive).

Turning to `COc1ccc(NS(=O)(=O)c2ccc(NC(=S)NC(=O)/C=C/c3ccc(C)cc3)cc2)nn1`, the inhibition was 4.17% (inactive). Then `O=C(CNC(=O)OCc1ccccc1)Oc1cc2oc(=O)cc(-c3ccccc3)c2cc1Cl`, with 27.3% (active). As for `Cc1ccc(S(=O)(=O)N2CCOCC2)cc1NC(=O)c1ccncc1`, the inhibition is -10.3% (inactive).

For the compound `CC(OC(=O)c1ccc(NC(=O)CC#N)cc1)C(=O)Nc1ccc(S(=O)(=O)N2CCCC2)cc1` (stereo not given), the inhibition was 0.94% (inactive). With `CCN1CCCC1CNC(=O)c1ccc2c(c1)NC(=O)/C(=C\c1ccccc1F)S2` (stereo not given), the inhibition is 5.07% (inactive). The figure for `COc1ccc(-c2c(C#N)cnc(C)c2C)c(O)c1OC` is -8.05% (inactive). The figure for `CC(=O)c1ccccc1NC(=O)COC(=O)C1COc2ccccc2O1` (stereo not given) is 2.77% (inactive); for `O=C(CCN1C(=O)c2ccccc2C1=O)NNC(=O)c1ccc(Cl)cc1Cl` it is 29.1% (active); for `CN(C)C(CNC(=O)c1cc(Br)c(Br)s1)c1ccco1` (stereo not given) it is 6.8% (inactive). The figure for `O=C(O)C1CCCN1c1nc(Cl)ccc1[N+](=O)[O-]` (stereo not given) is -12.8% (inactive).

As usually defined, the inhibition is the drop in the measured response relative to a control, in per cent.
